Activity calls are given as the source filed them. Calls follow the shape of the dose curve; as a rule, active = well fitted curve in the direction sought with a large enough effect in the repeat runs; inconclusive = weak or mixed curves; inactive = flat fitted curve, though single readings scatter.
Assay: qHTS assay to test for compound auto fluorescence at 535 nm (green) in HepG2 cell free culture (AID 720686)
Details: Cell-free medium, green autofluorescence 485/535 nm; series mostly up to 46 µM; fluorescence, % of fluorescein control: at the top concentration
% is scaled to controls: 0 for no effect and ±100 for the full control effect.

Question: Which “fluorescence, % of fluorescein control” value does the source give for CCN(CC)CCOc1ccc(-c2nc3cc(Cl)ccc3s2)cc1 here?
Answer: -0.0026% (inactive)

Question: With O=C(O)CCC/C=C\C[C@@H]1[C@@H](/C=C/[C@@H](O)COc2cccc(C(F)(F)F)c2)[C@H](O)C[C@@H]1O as the compound, how does the “fluorescence, % of fluorescein control” value read?
Answer: -0.0676% (inactive)

Question: For OCC(O)COc1ccc(Cl)cc1 (stereo unspecified), which “fluorescence, % of fluorescein control” value is on record?
Answer: 0.0924% (inactive)

Question: With CC(Oc1ccccc1)C(=O)N[C@@H]1C(=O)N2[C@@H]1SC(C)(C)[C@@H]2C(=O)O (stereo partly specified) as the compound, how does the “fluorescence, % of fluorescein control” value read?
Answer: 0.0017% [at 18.6 µM] (inactive)

Question: Which “fluorescence, % of fluorescein control” value does the source give for C=CCNC1=C2C[C@@H](C)C[C@H](OC)[C@H](O)[C@@H](C)/C=C(\C)[C@H](OC(N)=O)[C@@H](OC)/C=C\C=C(/C)C(=O)NC(=CC1=O)C2=O here?
Answer: -0.0933% (inactive)

Question: For COCC(=O)Nc1cc(Sc2ccccc2)ccc1N=C(NC(=O)OC)NC(=O)OC, which “fluorescence, % of fluorescein control” value is on record?
Answer: 0.0705% (inactive)

Question: With CCCCCCCCCCCCCCCC(=O)OC[C@@H](O)[C@H]1OC[C@H](O)[C@H]1O as the compound, how does the “fluorescence, % of fluorescein control” value read?
Answer: 0.0267% (inactive)

Question: For CCN(CC)Cc1cc(Nc2ccnc3cc(Cl)ccc23)ccc1O, which “fluorescence, % of fluorescein control” value is on record?
Answer: 0.0104% [at 18.6 µM] (inactive)

Question: With C=CC[C@@H]1/C=C(\C)C[C@H](C)C[C@H](OC)[C@H]2O[C@@](O)(C(=O)C(=O)N3CCCC[C@H]3C(=O)O[C@H](/C(C)=C/[C@@H]3CC[C@@H](O)[C@H](OC)C3)[C@H](C)[C@@H](O)CC1=O)[C@H](C)C[C@@H]2OC as the compound, how does the “fluorescence, % of fluorescein control” value read?
Answer: -0.0278% (inactive)

Question: For CN(C)CCC=C1c2ccccc2C(C)(C)c2ccccc21, which “fluorescence, % of fluorescein control” value is on record?
Answer: 0.0696% (inactive)

Question: With CN1CC(O)c2cc(N=NC(N)=O)c(O)cc21 (stereo unspecified) as the compound, how does the “fluorescence, % of fluorescein control” value read?
Answer: -0.0484% (inactive)

Question: With CCOC(=O)Cc1cccc(-c2cc(CCCCCCc3ccc(O[C@H]4O[C@H](COC(C)=O)[C@@H](OC(C)=O)[C@H](OC(C)=O)[C@@H]4OC(C)=O)c(-c4cccc(CC(=O)OCC)c4)c3)ccc2O[C@H]2O[C@H](COC(C)=O)[C@@H](OC(C)=O)[C@H](OC(C)=O)[C@@H]2OC(C)=O)c1 as the compound, how does the “fluorescence, % of fluorescein control” value read?
Answer: -0.0465% (inactive)

Question: With CCCC(=O)O[C@]1(C(=O)COC(C)=O)CC[C@H]2[C@@H]3C[C@H](F)C4=CC(=O)C=C[C@]4(C)[C@@]3(F)[C@@H](O)C[C@@]21C as the compound, how does the “fluorescence, % of fluorescein control” value read?
Answer: 0.0061% (inactive)

Question: For C=C1CC2C3CCC4=CC(=O)C=C[C@]4(C)[C@@]3(F)[C@@H](O)C[C@]2(C)[C@@]1(O)C(=O)COC(C)=O (stereo partly specified), which “fluorescence, % of fluorescein control” value is on record?
Answer: 0.0754% (inactive)

Question: With C[C@H]1[C@@H](OC(=O)CCC(=O)O)O[C@@H]2OC3(C)CC[C@H]4[C@H](C)CC[C@@H]1[C@@]24OO3 as the compound, how does the “fluorescence, % of fluorescein control” value read?
Answer: 0.217% (inactive)

Question: Which “fluorescence, % of fluorescein control” value does the source give for OCCO[C@@H]1[C@@H](O)[C@H](O)[C@@H](CO)O[C@@H]1O here?
Answer: -0.0103% (inactive)

Question: For CN[C@@H]1[C@H](O[C@H]2[C@H](O[C@H]3[C@H](O)[C@@H](O)[C@H](N=C(N)N)[C@@H](O)[C@@H]3N=C(N)N)O[C@@H](C)[C@]2(O)C=O)O[C@@H](CO)[C@H](O)[C@H]1O, which “fluorescence, % of fluorescein control” value is on record?
Answer: 0.115% (inactive)

Question: Which “fluorescence, % of fluorescein control” value does the source give for O=C(Cc1cccs1)N[C@@H]1C(=O)N2C(C(=O)[O-])=C(C[n+]3ccccc3)CS[C@H]12 here?
Answer: 0.556% (inactive)

Question: Which “fluorescence, % of fluorescein control” value does the source give for Clc1cc(Cl)c(OCC#CI)cc1Cl here?
Answer: 0.0793% (inactive)

Question: For C[N@+]12CCCC[C@@H]1CCC(=C(c1cccs1)c1cccs1)C2, which “fluorescence, % of fluorescein control” value is on record?
Answer: -0.017% (inactive)

Question: With CC1(O)CCC(C(C)(C)O)CC1 (stereo unspecified) as the compound, how does the “fluorescence, % of fluorescein control” value read?
Answer: -0.0406% (inactive)

Question: With CC#CCC(C)[C@H](O)/C=C/[C@@H]1[C@H]2c3cccc(CCCC(=O)O)c3O[C@H]2C[C@H]1O (stereo partly specified) as the compound, how does the “fluorescence, % of fluorescein control” value read?
Answer: 0.0003% (inactive)

Question: Which “fluorescence, % of fluorescein control” value does the source give for CCN(CC)CCCC(C)Nc1cc(/C=C/c2ccccc2Cl)nc2cc(Cl)ccc12 (stereo unspecified) here?
Answer: -0.0352% (inactive)

Question: For CCCCC(=O)OCC(=O)[C@]1(O)Cc2c(O)c3c(c(O)c2[C@@H](O[C@H]2C[C@H](NC(=O)C(F)(F)F)[C@H](O)[C@H](C)O2)C1)C(=O)c1c(OC)cccc1C3=O, which “fluorescence, % of fluorescein control” value is on record?
Answer: 1.47% (inactive)

Question: For CC1(C)S[C@@H]2[C@H](NC(=O)C3(N)CCCCC3)C(=O)N2[C@H]1C(=O)O, which “fluorescence, % of fluorescein control” value is on record?
Answer: -0.045% (inactive)

Question: With CC[C@]1(O)CC2CN(CCc3c([nH]c4ccccc34)[C@@](C(=O)OC)(c3cc4c(cc3OC)N(C)[C@H]3[C@@](O)(C(N)=O)[C@H](O)[C@]5(CC)C=CCN6CC[C@]43[C@@H]65)C2)C1 (stereo partly specified) as the compound, how does the “fluorescence, % of fluorescein control” value read?
Answer: 0.262% (inactive)

Question: Which “fluorescence, % of fluorescein control” value does the source give for CC(=O)Nc1ccc(NC(=S)NC(=O)c2ccc(C(C)(C)C)cc2)cc1 here?
Answer: -0.0097% (inactive)

Question: For CO[C@H]1O[C@@H]2O[C@@]3(C)CC[C@H]4[C@H](C)CC[C@@H]([C@H]1C)[C@@]24OO3, which “fluorescence, % of fluorescein control” value is on record?
Answer: 0.115% (inactive)

Question: With OC(CN1CCCCC1)c1cc(-c2ccccc2)on1 (stereo unspecified) as the compound, how does the “fluorescence, % of fluorescein control” value read?
Answer: 0.0119% (inactive)

Question: With CC(C)(C)C1(O)CCN2CC3c4ccccc4CCc4cccc(c43)C2C1 (stereo unspecified) as the compound, how does the “fluorescence, % of fluorescein control” value read?
Answer: -0.0068% (inactive)

Question: With NC[C@@H]1O[C@H](O[C@H]2[C@@H](O)[C@H](O[C@@H]3[C@@H](O)[C@H](N)C[C@H](N)[C@H]3O[C@H]3O[C@H](CO)[C@@H](O)[C@H](O)[C@H]3N)O[C@@H]2CO)[C@H](N)[C@@H](O)[C@@H]1O as the compound, how does the “fluorescence, % of fluorescein control” value read?
Answer: -0.0054% (inactive)

From PubChem BioAssay (Tox21)
